The record followed here is PubChem BioAssay (NCI).

This is part of a sample that, as a whole, favours compounds with a hit. Of some 83,000 tested, about 20% had one in any assay.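 Values shown are percent growth following 48 h exposure of cells in 96-well plates to a single concentration of compound; below 10 was considered active.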 A number with no mark means an inactive call. Active and inactive are the calls of the source.

The subject of this assay is MDA-MB-468 breast. The assay can be described thus: NCI-60 one-dose screen, 48 h (100 = growth as untreated, 0 = no growth, -100 = all killed). As to conditions: 10 µM unless noted.

As to `CN1CCN(c2ccc([N+](=O)[O-])c3no[n+]([O-])c23)CC1`, the growth was -70.3% (active). The value for `O=C1CNC(c2ccccc2)c2cc(Cl)ccc2N1` (stereo not drawn) was 104%; that for `CNC(=O)Oc1ccc2c(c1)OCO2` was 94.6%; that for `O=S(=O)(c1ccc(O)cc1)c1ccccc1O` was 108%. Take `ClCCN(CCCl)c1ccc(/C=C\c2ccnc3ccccc23)cc1`: the growth was 46.1%.

For `CCC(/C=C(C)/C=C/C(=O)c1c(O)c(-c2ccc(O)cc2)c[nH]c1=O)CO` (stereo not drawn), the growth is 98.5%.

With `c1ccc2nc(OCCN3CC3)ccc2c1`, the growth was 69.3%. For the compound `CNC12C3C4C1C1C2C3C41C(=O)N[C@H](C(=O)N(C)[C@H](C[C@@H](OC(C)=O)c1nc(C(=O)N[C@@H](Cc2ccccc2)C[C@H](C)C(=O)OC)cs1)C(C)C)C1CC1` (stereo partly drawn), the growth is -46.5% (active). The value for `N#C[Se]Cc1cc(-c2ccccc2)n(-c2ccc(S(N)(=O)=O)cc2)n1` was -66.1% (active); that for `C[N+]1(CC#CC[N+]2(C)CCCC2)CCCC1` was 98.6%; that for `C[C@]12CC[C@H]3[C@@H](CCC4=CC(=O)CC[C@@H]43)[C@@H]1CC[C@@H]2OC(=O)N(CCCl)N=O` was -22.1% (active).

Take `COC(=O)[C@H](Cc1ccccc1)NC(=O)c1csc([C@@H](C[C@H](C(C)C)N(C)C(=O)[C@@H](NC(=O)[C@H]2CCCCN2C)C2CC2)OC(C)=O)n1`: the growth was -3.15% (active). For `C[C@]12CCc3sc(Nc4ccc(F)cc4)nc3C1=CC[C@@H]1[C@@H]2CC[C@]2(C)C(=O)CC[C@@H]12`, the growth is 40.8%.
